From PubChem
Rows were chosen to be rich in hits. Some 6.5% of all compounds tested hit in one or more screens of this group.
HT1080NT lethal = kills 2HG-producing HT-1080-NT fibrosarcoma cells | actives 1.6% (n = 360,000) | HT-1080-NT fibrosarcoma viability, CellTiter-Glo ATP luminescence, 48 h | Potency, µM (series often up to 46.1 µM), for inactives: at the highest dose activity, negative = less viability, hits mostly cytotoxic;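 further: NT is the 2HG producing partner of a matched IDH1 knockdown line; potency means the concentration at half of the fitted maximal effect; 0% = DMSO-treated cells and -100% = media-only wells without cells; nearly all actives have a fitted effect of over 55% in size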
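Luminescent CellTiter-Glo readout after 48 hours of compound exposure at 37 degrees C defined viability of HT-1080-NT cells. Activity was normalized to DMSO wells and cell-free media wells; concentration-response curves were fitted and assigned curve classes.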
HepG2 tox = counter-screen for TGF-b inhibitors: cytotoxicity in HepG2 cells. HepG2 CAGA-GFP viability, ATP luminescence, 18 h. Potency, µM (highest dose often 46.1 µM), inactives show top-dose activity change, negative = cytotoxicity, hits mostly cytotoxic. actives 0.76% (n = 410,000); further: potency means the concentration at half of the fitted maximal effect
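CellTiter-Glo luminescence gave cytotoxicity after 18 hours at 37 degrees C. The cells were HepG2 CAGA-GFP in 1% FBS DMEM, stimulated with 500 pg/mL TGF-beta after compound addition. %Activity was normalised to no-cell wells (complete cell-killing) and DMSO (no toxicity), and curves were fitted and classified.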
HT1080 IDH1KD tx = kills HT-1080 cells with IDH1 knockdown; HT-1080 IDH1 knockdown viability, ATP luminescence, 48 h; AID 686971; Potency, µM (doses to about 46.1 µM), for inactives: at the highest dose activity, negative = toxicity, hits mostly cytotoxic; actives 2% (n = 360,000);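 further: potency means the concentration at half of the fitted maximal effect; 0% = DMSO wells and -100% = cell-free medium wells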
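Knockdown cells (IDH1KD HT-1080) received compounds 2 h after plating at 750 cells/well and were kept 48 h at 37 °C in 5% FBS RPMI. A CellTiter-Glo luminescence read gave % activity for curve fitting.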
Giardia killer = Giardia lamblia killing. activity change, % at 7.66 µM, hits read low. actives 0.15% (n = 340,000). Giardia lamblia trophozoite viability. AID 540267; in the data active means activity change below about -80%; inconclusive means between about -30% and that limit;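 further: parasites exposed to compound for two days anaerobically before the ATP read; on the % scale 0 is the no-effect control and ±100 the full control effect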
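Luminescence from cellular ATP indicates surviving trophozoites (100 cells/well) following 48 hrs anaerobic compound treatment at 37 deg C; signal develops 15-30 min at room temperature.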
TGFb inhibitor = inhibitors of TGF-b signaling | HepG2 CAGA-GFP TGF-b/SMAD3 reporter, GFP fluorescence, 18 h; TGF-beta stimulated, 500 pg/mL final | Potency, µM (titrated, usually from 46.1 µM), inactives show top-dose activity, negative = inhibition, hits mostly inhibitors | actives 1.2% (n = 410,000); further: potency means the concentration at half of the fitted maximal effect; on the % scale 0 is the no-effect control and ±100 the full control effect; nearly all actives have a fitted effect of over 65% in size
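HEPG2 CAGA-GFP reporter cells (1000/well, DMEM with 1% FBS) received compounds, then recombinant TGF-beta at 500 pg/mL final for 18 hours at 37 degrees C. Per-cell GFP summed per well was normalised to unstimulated and stimulated DMSO controls before curve fitting.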
IL-1B inflam inh = inflammasome signaling inhibition, IL-1 beta readout | THP-1 LPS/ATP IL-1B secretion, AlphaLISA, 16 h; hits give low values | activity change, % at 57.5 µM | actives 4.7% (n = 360,000) | AID 743279; in the data active means activity change below about -50%; inconclusive means mostly about -30% to -49%; further: on the % scale 0 is the no-effect control and ±100 the full control effect
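THP-1 cells pretreated 1 hr with compounds (up to 57.5 uM final), then stimulated with LPS (250 ng/mL final) plus ATP (1.25 mM final); secreted IL-1B measured by AlphaLISA after 16 hr, decreased signal indicating inhibition.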
* marks the source's active call; other numbers are inactive results. Unless noted, the call rests on the fitted dose curve; in most records, active means well fitted curve in the direction sought with a large enough effect; inconclusive means small, poorly fitted or top-dose-only effect, or another doubt; inactive means no such curve, though single readings can be large; an effect the other way counts as inactive or inconclusive.

What do the screens show for `COc1cccc2c(SCC(=O)N/N=C/c3ccc(O)c(O)c3)cc(C)nc12`?
HT1080NT lethal: -16%; HepG2 tox: -23%; HT1080 IDH1KD tx: inconclusive; Giardia killer: -14; TGFb inhibitor: -20%; IL-1B inflam inh: -64*

How did NS(=O)(=O)c1ccc(NC(=O)CSc2nnc(-c3ccc(O)cc3)o2)cc1 do in these assays?
HT1080NT lethal: -12%; HepG2 tox: 13%; HT1080 IDH1KD tx: -5%; Giardia killer: -1; TGFb inhibitor: 4%; IL-1B inflam inh: -4

Results for COc1ccc(C(O)c2nc(-c3cnn(C)c3)cs2)cc1 (stereo not given) ?
HT1080NT lethal: 18%; HepG2 tox: 0%; HT1080 IDH1KD tx: 0%; TGFb inhibitor: 8%; IL-1B inflam inh: 16

Results for COc1ccc(-c2noc(CCC(=O)N3CCN(c4ccccc4Cl)CC3)n2)cc1 ?
HT1080NT lethal: 2%; HepG2 tox: -24%; HT1080 IDH1KD tx: 5%; Giardia killer: 14; TGFb inhibitor: inconclusive; IL-1B inflam inh: -17

How did O=C(Nc1ccc(CN2CCCCC2)cc1)Nc1ccc(Br)cc1Cl do in these assays?
HT1080NT lethal: -10%; HepG2 tox: 0%; HT1080 IDH1KD tx: -13%; Giardia killer: 12; TGFb inhibitor: 26%; IL-1B inflam inh: -85*

Results for c1ccc(CNc2c(-c3cccc(SC4CCCCC4)c3)nc3ccccn23)cc1 ?
HT1080NT lethal: inconclusive; HepG2 tox: -61%; HT1080 IDH1KD tx: inconclusive; Giardia killer: -27; TGFb inhibitor: inconclusive; IL-1B inflam inh: -28

What do the screens show for `COc1cccc2sc(Nc3nc(-c4cc5ccccc5oc4=O)cs3)nc12`?
HT1080NT lethal: 5.2µM*; HepG2 tox: -56%; HT1080 IDH1KD tx: 2.1µM*; Giardia killer: -9; TGFb inhibitor: -16%; IL-1B inflam inh: 59

What do the screens show for `O=C1NC[C@@H](Cc2cccc3ccccc23)N(CCc2cc(C(F)(F)F)cc(C(F)(F)F)c2)C1=O`?
HT1080NT lethal: 7%; HepG2 tox: -119%; HT1080 IDH1KD tx: 7%; Giardia killer: inconclusive; TGFb inhibitor: 13µM*; IL-1B inflam inh: -51*

What do the screens show for `c1ccc2nc3c(nc2c1)c1ccccc1n3CCN1CCOCC1`?
HT1080NT lethal: -21%; HepG2 tox: -14%; HT1080 IDH1KD tx: 13µM*; Giardia killer: -11; TGFb inhibitor: 16%; IL-1B inflam inh: -63*

How did CN(C(=O)c1ccc(NC(=O)Cc2cccc(NC(=O)C3CCCN(C(=O)C4CCC4)C3)c2)cc1)C1CC1 (stereo not given) do in these assays?
HT1080NT lethal: -2%; HepG2 tox: -4%; HT1080 IDH1KD tx: -6%; Giardia killer: -28; TGFb inhibitor: 8%; IL-1B inflam inh: -2

How did O=C(CNCCC1=CCCCC1)Nc1ccc(N2CCCCCC2)cc1 do in these assays?
HT1080NT lethal: inconclusive; HepG2 tox: -108%; HT1080 IDH1KD tx: inconclusive; Giardia killer: 5; TGFb inhibitor: 16µM*; IL-1B inflam inh: -87*

How did C(=N\Nc1nc(Nc2ccccc2)nc(N2CCOCC2)n1)/c1c[nH]c2ccccc12 do in these assays?
HT1080NT lethal: inconclusive; HepG2 tox: -22%; HT1080 IDH1KD tx: inconclusive; Giardia killer: 20; TGFb inhibitor: 4%; IL-1B inflam inh: -81*

How did Cc1cc[n+](C2=C([O-])c3ccccc3C(=O)/C2=N\S(=O)(=O)c2cccs2)cc1C do in these assays?
HT1080NT lethal: -3%; HepG2 tox: -12%; HT1080 IDH1KD tx: -2%; Giardia killer: 6; TGFb inhibitor: -25%; IL-1B inflam inh: 54

Results for COc1ccc(Br)cc1CN1CCC(N2CCCC2)CC1 ?
HT1080NT lethal: -3%; HepG2 tox: 4%; HT1080 IDH1KD tx: -15%; Giardia killer: 2; TGFb inhibitor: 5%; IL-1B inflam inh: -67*

What do the screens show for `CCOc1cc(CNc2ccc(O)cc2)cc(Br)c1OCc1ccccc1F`?
HT1080NT lethal: inconclusive; HepG2 tox: -102%; HT1080 IDH1KD tx: inconclusive; Giardia killer: 13; TGFb inhibitor: inconclusive; IL-1B inflam inh: -63*

Results for Cc1ccc(Cn2c(O)c(N=O)c3ccccc32)cc1 ?
HT1080NT lethal: -13%; HepG2 tox: -35%; HT1080 IDH1KD tx: -25%; Giardia killer: 9; TGFb inhibitor: -23%; IL-1B inflam inh: -88*

Results for CC12C(=O)N(c3nccs3)C(=O)C1(C)C1CCC2O1 (stereo not given) ?
HT1080NT lethal: -15%; HepG2 tox: -21%; HT1080 IDH1KD tx: -15%; Giardia killer: -6; TGFb inhibitor: inconclusive; IL-1B inflam inh: -1

What do the screens show for `O=C(NCc1ccc(Cl)s1)c1cc(COc2c(F)cccc2F)on1`?
HT1080NT lethal: -3%; HepG2 tox: -32%; HT1080 IDH1KD tx: 0%; Giardia killer: 5; TGFb inhibitor: -5%; IL-1B inflam inh: -9

What do the screens show for `COc1ccc(S(=O)(=O)N2N=C(C)Oc3ccccc3C2=O)cc1`?
HT1080NT lethal: 2.9µM*; HepG2 tox: 2%; HT1080 IDH1KD tx: 3.3µM*; Giardia killer: -2; TGFb inhibitor: -4%; IL-1B inflam inh: 42

What do the screens show for `CCc1nc2c(OCc3ccc(C(F)(F)F)cc3)cccn2c1N(C=O)Cc1ccc(OC)cc1`?
HT1080NT lethal: inconclusive; HepG2 tox: -28%; HT1080 IDH1KD tx: inconclusive; TGFb inhibitor: inconclusive; IL-1B inflam inh: -72*

How did CCNC(=S)NNc1ccccc1 do in these assays?
HT1080NT lethal: 8.2µM*; HepG2 tox: 10%; HT1080 IDH1KD tx: 6.5µM*; Giardia killer: -9; TGFb inhibitor: -7%; IL-1B inflam inh: -95*

How did CC(C)c1ccc(NC(=O)C2Cc3c(-c4ccc(Cl)cc4)ccnc3O2)cc1 (stereo not given) do in these assays?
HT1080NT lethal: inconclusive; HepG2 tox: -16%; HT1080 IDH1KD tx: inconclusive; TGFb inhibitor: 3%; IL-1B inflam inh: inconclusive

How did CC(C)(C)c1nc(SCC(=O)NNC(=O)c2ccccc2)c2ccccc2n1 do in these assays?
HT1080NT lethal: inconclusive; HepG2 tox: -22%; HT1080 IDH1KD tx: inconclusive; Giardia killer: 5; TGFb inhibitor: inconclusive; IL-1B inflam inh: -91*

Results for NC(=O)N/N=C/c1cc(Br)ccc1OCC(=O)NCc1ccccc1 ?
HT1080NT lethal: -7%; HepG2 tox: -38%; HT1080 IDH1KD tx: -8%; Giardia killer: 25; TGFb inhibitor: -22%; IL-1B inflam inh: 44
